Screening data deposited in PubChem by National Center for Advancing Translational Sciences (NCATS).
Only some compounds are listed: those with a hit (about 21% of all), similar ones and a draw of the others.
Pf growth 96h – P. falciparum growth inhibition at 96 hour, primary screen for plastid delayed-death inhibitors. P. falciparum luciferase reporter growth, 96 h. Potency, µM (doses to about 28.7 µM), for inactives: at the top dose activity change, negative = inhibition, usual class: inhibitors. 6.9% of 320,000 active. AID 504834; note: potency is the fitted concentration of half-maximal effect; % is set by controls: 0 for no effect and ±100 for the full control effect
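Delayed-death screen, second-generation endpoint: infected erythrocytes, 2% hematocrit, 0.05% parasitemia final; 96 hours at 37 C, 5% CO2; luciferase detection reagent; luminescence decrease equals reduced growth.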
Pf growth 48h – P. falciparum growth inhibition at 48 hours (one generation); P. falciparum luciferase growth in erythrocytes, 48 h; 5.9% of 310,000 active; AID 504832; Potency, µM (highest dose often 28.7 µM), without a hit: at the highest dose activity change, negative = inhibition, most hits filed as inhibitors; note: potency is the fitted concentration of half-maximal effect; % is set by controls: 0 for no effect and ±100 for the full control effect
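First compound was added to culture medium, then infected red cells at 0.1% parasitemia and 2% hematocrit (final). After incubation at 37 C under 5% CO2, luciferase detection reagent was dispensed and light output recorded.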
NS1 function inh – inhibitors of influenza NS1 protein function; Potency, µM (series often up to 46.1 µM), inactives show at the highest dose activity, positive = more growth; 0.4% of 270,000 active; calls by dose curve; note: potency is the fitted concentration of half-maximal effect; actives are rising curves; nearly all actives have a fitted effect of over 50% in size
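Read-out: OD600 growth recovery of NS1-expressing budding yeast. Cells grown overnight at 30C in -URA glucose medium, washed, resuspended and diluted 1:100 in 2% galactose assay medium, pH 6.0. Same strain lacking NS1 served as positive control.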
Cycloheximide cs – affects cycloheximide protein synthesis inhibition readout, counter-screen | cell reporter, cycloheximide protein synthesis inhibition counterscreen | max response, % | 12% of 300,000 active | AID 2314; in the data active = max response mostly above about 13%, no sharp cut-off; inactive = mostly below about 14%; note: read at 38.3 µM for the half of the compounds with a filed dose; 0% is about no effect
Shiga inhibitor – inhibitors of Shiga toxin in Vero cells | inhibition, % at 38.7 µM | 9.2% of 290,000 active | Vero cells, Shiga toxin protein synthesis inhibition reporter; in the data active = inhibition mostly above about 28%, no sharp cut-off; inactive = mostly below about 43%; note: 0% is about no effect
Active calls of the source: *; ? = inconclusive; nt = no result given. Unless noted, calls come from the whole dose curve; as a rule, active = well fitted inhibition curve with a large enough effect; inconclusive = small, poorly fitted or top-dose-only effect, or another doubt; inactive = no such curve, though single readings can be large or run the other way.

SMILES	Pf growth 96h	Pf growth 48h	NS1 function inh	Cycloheximide cs	Shiga inhibitor
CC(=O)Nc1cccc(OCCCNC(=O)C2CCC2)c1	-2%	-17%	2%	7	12
Fc1ccc(/C=N/Nc2nccnc2Cl)cc1	?	141%	-17%	40*	96*
COc1cccc(/C=N/Nc2c(Cl)cncc2Cl)c1O	-1%	71%	-49%	32*	84*
C=CCOc1ccc2c(c1)C(=NO)c1cc(OCC=C)ccc1-2	?	nt	-65%	10	14
COc1ccc(C(=O)c2c[nH]c3ccccc23)cc1	?	44%	-13%	61*	65*
O=C(NCc1ccc2c(c1)OCO2)c1ccccn1	37%	62%	5%	20*	-6
O=C1NC(=O)C2(Cc3ccccc3N3CCCC32)C(=O)N1Cc1ccccc1 (stereo not given)	-5%	?	16%	-3	-7
O=C(CN(C(=O)c1csnn1)c1ccccc1Cl)NCCc1ccccc1	12%	5%	3%	-5	4
C=CCSc1nnc(-c2sc(-c3ccccc3)nc2C)n1C	16%	-8%	-12%	42*	17
CCCc1ccc2oc(C(=O)N3CCC[C@H]3CO)c(C)c2c1	?	91%	-36%	41*	29*
Cc1c(NC(=O)c2ccc(COc3ccc4ccccc4c3)o2)c(=O)n(-c2ccccc2)n1C	15%	?	-6%	31*	91*
O=C(NNC(=S)NC(=O)c1ccccc1)c1cccnc1	?	?	-17%	-7	-4
COc1ccc(/C=N/NC(=S)Nc2ccccc2)cc1COc1ccc(F)cc1	?	10µM*	?	4	13
COc1ccc(C(=O)Cn2nnc(-c3ccccc3NC(=O)C(F)(F)F)n2)cc1	nt	?	5%	-2	-3
COc1ccc(CCN(C)C(=S)Nc2cccc(C)c2)cc1OC	?	1.7µM*	-7%	-6	-8
Cc1nnc(SCCn2c(N(C)Cc3ccccc3)nc3c2c(=O)n(C)c(=O)n3C)s1	nt	nt	-32%	nt	nt
Cc1ccc(CNC(=O)c2ccc(-n3cccc3)cc2)cc1	?	9%	nt	9	7
COc1ccc(C(=O)c2ccc(N3CCOCC3)cc2)c(OC)c1	44%	-4%	13%	14*	14
Cc1cc(C)cc(-n2c(C)cc(C(=O)CSc3nnnn3C)c2C)c1	?	nt	2%	17	39
CCc1ccc(NC(=O)C2C3CCC(O3)C2C(=O)O)cc1 (stereo not given)	-28%	3%	11%	5	-14
Nc1nonc1C(=O)NCCNCc1ccccc1	12µM*	nt	3%	-2	-8
CC1CCc2c(sc(NC(=O)CN3CCN(C(=O)c4ccco4)CC3)c2C#N)C1 (stereo not given)	?	?	-7%	-1	-14
O=C(c1ccccc1)N1CCN(CC(O)COc2ccc(Br)cc2)CC1 (stereo not given)	9.3µM*	-6%	?	-3	nt
Cc1sc2ncnc(NCC(O)c3ccc([N+](=O)[O-])cc3)c2c1C (stereo not given)	?	9.3µM*	-17%	-2	-8
CC(c1ccco1)N(C(=O)c1ccccc1NS(=O)(=O)c1ccc(Cl)c([N+](=O)[O-])c1)c1ccccn1 (stereo not given)	?	-1%	-16%	-3	39*
SMILES	Pf growth 96h	Pf growth 48h	NS1 function inh	Cycloheximide cs	Shiga inhibitor
Cc1occc1-c1nnc(SCC(=O)Nc2nc(C(C)(C)C)cs2)o1	nt	44%	7%	27*	50*
O=c1[nH]c(C2CCN(S(=O)(=O)c3ccccc3F)CC2)nc2c1nnn2Cc1ccc(F)cc1	5%	-16%	18%	-5	5
COc1cc(NC(=O)c2cc(OC)c(OC)c(OC)c2)ccc1NC(=O)c1cccs1	?	-19%	17%	1	-42
O=c1oc2ccc(Cl)cc2nc1/C=C(\O)c1cccs1	-10%	?	-42%	62*	56*
C[n+]1cn(CC(O)COCc2ccccc2)c2ccccc21 (stereo not given)	4.7µM*	?	7%	-1	-11
CC(=O)Nc1cc(NC(C)=O)cc(C(=O)NCC2(N3CCOCC3)CCCCC2)c1	?	0%	nt	nt	nt
CCOc1ccc(S(=O)(=O)NCc2ccccn2)c(C)c1C	10µM*	?	6%	8	7
COc1ccc(/C=N/NC(=O)c2cccc(Br)c2)cc1CN1CCOCC1	20%	-11%	-1%	19*	18
CC(C)Oc1ccc(C(CC(=O)NCCCN(C)C)c2ccc(F)cc2)cc1 (stereo not given)	12µM*	?	-6%	-2	15
O=C(NCc1ccncc1)c1ccc(Cl)c(S(=O)(=O)N2CCOCC2)c1	-24%	?	0%	-4	19
O=C(CSc1n[nH]c(=O)n1-c1cccnc1)N1CCOCC1	43%	20%	4%	20*	4
